From PubChem BioAssay AID2597 (National Center for Advancing Translational Sciences (NCATS), 2010)
Records with an inconclusive call do not appear. Where a call stands in place of a potency, no number is given. Calls of active or inactive are those of the source. Calls come from the whole dose curve; as a rule, active = well fitted curve in the direction sought with a large enough effect; inconclusive = small, poorly fitted or top-dose-only effect, or effect the other way, or another doubt; inactive = no such curve, though single readings can be large or run the other way.

These molecules were tested against Lysosomal acid glucosylceramidase (Homo sapiens) (UniProt P04062) (assay: qHTS Assay for Inhibitors and Activators of N370S glucocerebrosidase as a Potential Chaperone Treatment of Gaucher Disease: Purified N370S Glucocerebrosidase). Settings: purified N370S GC, 4-MU-glucoside fluorescence, 40 min; series mostly up to 76.9 µM.
Text: NIH Chemical Genomics Center [NCGC] NIH Molecular Libraries Probe Production Centers Network [MLPCN] MLPCN Grant: MH086442-01 Assay Submitter (PI): Wei Zheng Glucocerebrosidase (GC) catalyzes the hydrolysis of beta-glucocerebroside to glucose and ceramide in lysosomes. Mutations in the glucocerebrosidase gene result in Gaucher disease, an autosomal recessive lysosomal storage disorder. Many of the mutations encountered in patients with Gaucher disease are missense alterations that may cause misfolding, decreased stability and/or mistrafficking of this lysosomal protein. […] These inhibitors include iminosugar analogs and three non-iminosugar inhibitors identified from a previous HTS of 62,000 compounds with the wild type recombinant enzyme. However, the enhancement of enzyme activity by the chaperone action of an enzyme inhibitor must be balanced against the direct inhibition of the enzyme. An enzyme activator could also function as a chaperone by binding to the enzyme and helping to correct its misfolding and mistrafficking. While activators for GC have not yet been identified, they may have better therapeutic potential than inhibitors. Therefore the discovery and development of chemical activators may provide a new strategy for the chaperone therapy. We have optimized a new assay using N370S mutant GC derived from the spleen of a Gaucher patient. […] In addition, the MLPCN compound library has expanded, which increases the chance of finding new and better probes. This assay characterizes compound activity using purified mutant enzyme instead of tissue homogenate. Compound activity differences may be due to the absence of endogenous cofactors found in tissue homogenate.
NCGC Assay Protocol Summary: This is a fluorogenic enzyme assay with 4-methylumbelliferyl-beta-D-glucopyranoside as the substrate and purified N370S glucocerebrosidase as the enzyme preparation. Upon the hydrolysis of this fluorogenic substrate, the resulting product, […] which can be detected by a standard fluorescence plate reader. Data were normalized to the controls for basal activity (without enzyme) and 100% activity (with enzyme). The AC50 values were determined from concentration-response data modeled with the standard Hill equation. Assay buffer: 50 mM citric acid (titrated with potassium phosphate to pH 5.0), 100 mM potassium chloride, 10 mM sodium chloride, 1 mM magnesium chloride, 0.01% Tween-20. 1536-well assay protocol: (1) Add 2 ul/well of glucocerebrosidase enzyme solution (5 nM final) (2) Add 23 nL compounds in DMSO solution. The final titration was 0.5 nM to 58 uM. (3) Add 2 ul of substrate (1 mM final) (4) Incubate at 37C for 40 min. (5) Add 2 ul stop solution (1M NaOH and 1M Glycine mixture, pH 10) (6) Detect the assay plate in a ViewLux plate reader (PerkinElmer) with Ex=365 nm and Em=440nm. Keywords: Glucocerebrosidase, beta-glucosidase, Gaucher Disease, pharmacological chaperone, chaperone therapy, high throughput screening, glucocerebrosidase inhibitor, MLSMR, MLSCN, NIH Roadmap, qHTS and NCGC

Lysosomal acid glucosylceramidase (Homo sapiens), sequence (P04062 whole entry N409S): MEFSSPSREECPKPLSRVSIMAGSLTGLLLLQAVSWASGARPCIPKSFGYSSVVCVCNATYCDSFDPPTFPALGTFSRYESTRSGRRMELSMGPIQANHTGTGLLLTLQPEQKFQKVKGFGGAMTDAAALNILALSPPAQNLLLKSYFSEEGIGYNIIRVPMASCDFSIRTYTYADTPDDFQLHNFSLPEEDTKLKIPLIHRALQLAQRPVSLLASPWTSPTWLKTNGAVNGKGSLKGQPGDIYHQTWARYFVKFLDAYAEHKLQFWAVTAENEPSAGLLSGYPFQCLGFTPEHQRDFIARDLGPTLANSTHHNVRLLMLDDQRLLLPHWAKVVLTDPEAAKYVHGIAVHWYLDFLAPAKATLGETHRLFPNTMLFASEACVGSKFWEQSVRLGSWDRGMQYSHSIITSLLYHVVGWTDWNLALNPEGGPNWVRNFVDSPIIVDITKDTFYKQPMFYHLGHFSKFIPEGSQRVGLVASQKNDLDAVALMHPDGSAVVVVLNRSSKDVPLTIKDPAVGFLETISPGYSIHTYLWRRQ

Structure (SMILES) | Potency
COc1ccc(-c2nc(N3CCN(S(=O)(=O)c4ccc(F)cc4)CC3)c3ccccc3n2)cc1 | inactive
O=S(=O)(c1ccc(Cl)cc1)N1CCN(c2nc(Nc3cc(Cl)ccc3O)nc3ccccc23)CC1 | 14.1 µM (active)
O=C(c1ccc2c(c1)OCCO2)N1CCN(c2nc(-c3cccs3)nc3ccccc23)CC1 | inactive
O=S(=O)(c1ccc(F)cc1)N1CCN(c2nc(-c3ccc(F)cc3)nc3cc(Cl)ccc23)CC1 | inactive
O=S(=O)(c1ccccc1Cl)N1CCN(c2nc(-c3cccs3)nc3ccccc23)CC1 | inactive
Cc1ccc(S(=O)(=O)N2CCN(c3nc(-c4cccs4)nc4ccccc34)CC2)cc1 | inactive
COc1ccc(-c2nc(N3CCN(S(=O)(=O)c4ccc(C)cc4)CC3)c3ccccc3n2)cc1 | inactive
Cc1ccc(-c2nc(N3CCN(S(=O)(=O)c4ccc(F)cc4)CC3)c3ccc(Cl)cc3n2)cc1 | inactive
COc1ccc(-c2nc(N3CCN(S(=O)(=O)c4ccccc4)CC3)c3ccccc3n2)cc1 | inactive
S=C(NCCCc1cnc[nH]1)NCCCN(Cc1ccc(Cl)c(Cl)c1)c1ccc(Br)cn1 | 2.51 µM (active)
O=S(=O)(c1ccc(Cl)cc1)N1CCN(c2nc(-c3cccc(Br)c3)nc3ccccc23)CC1 | inactive
O=S(=O)(c1ccc2c(c1)OCCO2)N1CCN(c2nc(-c3ccccc3)nc3ccccc23)CC1 | inactive
O=S(=O)(Cc1ccccc1)N1CCN(c2nc(-c3cccs3)nc3ccccc23)CC1 | inactive
O=S(=O)(c1ccc(F)cc1)N1CCN(c2nc(-c3cccs3)nc3cc(Cl)ccc23)CC1 | inactive
c1csc(-c2nc(NCC3CCCO3)c3ccccc3n2)c1 (centres undefined) | inactive
Cc1cc(C)cc(N(CC(=O)NC2CCCCCC2)S(=O)(=O)c2c(C)[nH]c(=O)[nH]c2=O)c1 | 1.58 µM (active)
Cc1ccccc1S(=O)(=O)N1CCN(c2nc(-c3cccs3)nc3ccccc23)CC1 | inactive
O=S(=O)(c1ccc(Cl)cc1)N1CCN(c2nc(-c3cccs3)nc3ccccc23)CC1 | inactive
OCCNc1nc(-c2cccs2)nc2ccccc12 | inactive
O=S(=O)(c1cccc(C(F)(F)F)c1)N1CCN(c2nc(-c3cccs3)nc3cc(Cl)ccc23)CC1 | inactive

Structure (SMILES) | Potency
COc1cccc(S(=O)(=O)N2CCN(c3nc(-c4cccs4)nc4ccccc34)CC2)c1 | inactive
O=S(=O)(c1ccc(F)cc1)N1CCN(c2nc(-c3ccccc3)nc3cc(Cl)ccc23)CC1 | inactive
O=S(=O)(c1ccccc1C(F)(F)F)N1CCN(c2nc(-c3cccs3)nc3ccccc23)CC1 | inactive
CC(C)(C)c1ccc(S(=O)(=O)N2CCN(c3nc(-c4cccs4)nc4ccccc34)CC2)cc1 | inactive
O=S(=O)(c1cccs1)N1CCN(c2nc(-c3cccs3)nc3ccccc23)CC1 | inactive
O=S(=O)(c1ccc(Cl)cc1)N1CCN(c2nc(-c3ccc(Cl)cc3)nc3ccccc23)CC1 | inactive
NS(=O)(=O)c1ccc(S(=O)(=O)N2CCN(c3nc(-c4cccs4)nc4ccccc34)CC2)cc1 | inactive
O=S(=O)(c1ccc(F)cc1)N1CCN(c2nc(-c3cccc(Br)c3)nc3ccccc23)CC1 | inactive
O=S(=O)(c1ccccc1)N1CCN(c2nc(-c3ccc(F)cc3)nc3cc(Cl)ccc23)CC1 | inactive
CC(C)(C)C(=O)OCCNc1nc(-c2ccccc2)nc2ccccc12 | 8.91 µM (active)
O=S(=O)(c1ccc2ccccc2c1)N1CCN(c2nc(-c3cccs3)nc3ccccc23)CC1 | inactive
O=S(=O)(c1cccc2ccccc12)N1CCN(c2nc(-c3cccs3)nc3ccccc23)CC1 | inactive
O=S(=O)(c1ccc2c(c1)OCCO2)N1CCN(c2nc(-c3cccs3)nc3ccccc23)CC1 | inactive
O=S(=O)(c1ccc(Cl)cc1)N1CCN(c2nc(-c3ccc(F)cc3)nc3cc(Cl)ccc23)CC1 | inactive
COc1ccc(S(=O)(=O)N2CCN(c3nc(-c4cccs4)nc4ccccc34)CC2)cc1 | inactive
CC(C)C(C)NC(=O)CSc1nc2scc(-c3ccco3)c2c(=O)n1-c1ccccc1 (centres undefined) | inactive
Cc1cccc(S(=O)(=O)N2CCN(c3nc(-c4cccs4)nc4ccccc34)CC2)c1 | inactive
Cc1ccc(S(=O)(=O)N2CCN(c3nc(-c4ccc(F)cc4)nc4cc(Cl)ccc34)CC2)cc1 | inactive
N#Cc1ccc(S(=O)(=O)N2CCN(c3nc(-c4cccs4)nc4ccccc34)CC2)cc1 | inactive
